# Legend:
# Test in all cases: PBM; 200 nM protein, PBS
# Conditions in all cases: dsDNA, one strand shown
# HOXC9 [1] = biological target: HOXC9 (Homo sapiens, UniProt P31274 178-260, K195R)
# HOXC9 [2] = biological target: HOXC9 (Homo sapiens, UniProt P31274 178-260)
# HOXD13 [3] = biological target: HOXD13 (Homo sapiens, UniProt P35453 263-343, T313R)
# HOXC9 [4] = biological target: HOXC9 (Homo sapiens, UniProt P31274 178-260, R193K)
# HOXD13 [5] = biological target: HOXD13 (Homo sapiens, UniProt P35453 263-343)
# Sequence of HOXD13 (Homo sapiens, UniProt P35453 263-343) (P35453 263-343): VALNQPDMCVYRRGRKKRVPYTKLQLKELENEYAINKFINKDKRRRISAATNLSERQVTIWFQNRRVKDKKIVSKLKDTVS
# HOXD13 [6] = biological target: HOXD13 (Homo sapiens, UniProt P35453 263-343, T313A)
# Sequence of HOXD13 (Homo sapiens, UniProt P35453 263-343, T313A) (P35453 263-343 T313A): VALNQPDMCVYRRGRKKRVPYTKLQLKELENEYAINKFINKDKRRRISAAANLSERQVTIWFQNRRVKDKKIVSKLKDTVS
# HOXC9 [7] = biological target: HOXC9 (Homo sapiens, UniProt P31274 178-260, R222W)
# Sequence of HOXC9 (Homo sapiens, UniProt P31274 178-260, R222W) (P31274 178-260 R222W): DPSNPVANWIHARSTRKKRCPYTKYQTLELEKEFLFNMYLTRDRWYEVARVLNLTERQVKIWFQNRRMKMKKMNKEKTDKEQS
# ALX1 [8] = biological target: ALX1 (Homo sapiens, UniProt Q15699 118-204, L144V)
# Sequence of ALX1 (Homo sapiens, UniProt Q15699 118-204, L144V) (Q15699 118-204 L144V): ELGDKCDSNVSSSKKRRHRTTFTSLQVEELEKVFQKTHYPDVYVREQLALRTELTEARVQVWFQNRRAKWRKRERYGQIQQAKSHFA
# ALX1 [9] = biological target: ALX1 (Homo sapiens, UniProt Q15699 118-204, L144R)
# Sequence of ALX1 (Homo sapiens, UniProt Q15699 118-204, L144R) (Q15699 118-204 L144R): as the sequence (Q15699 118-204 L144V) above, with V27R counted along it
# ALX1 [10] = biological target: ALX1 (Homo sapiens, UniProt Q15699 118-204)
# Sequence of ALX1 (Homo sapiens, UniProt Q15699 118-204) (Q15699 118-204): as the sequence (Q15699 118-204 L144V) above, with V27L counted along it
# HOXB6 = HOXB6 (Homo sapiens, UniProt P17509 132-218, K202E)
# Sequence of HOXB6 (P17509 132-218 K202E): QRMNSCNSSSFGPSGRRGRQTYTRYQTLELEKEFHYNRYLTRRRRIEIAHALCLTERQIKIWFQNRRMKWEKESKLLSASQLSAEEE
# MSX2 [11] = biological target: MSX2 (Homo sapiens, UniProt P35548 130-214, R199I)
# Sequence of MSX2 (Homo sapiens, UniProt P35548 130-214, R199I) (P35548 130-214 R199I): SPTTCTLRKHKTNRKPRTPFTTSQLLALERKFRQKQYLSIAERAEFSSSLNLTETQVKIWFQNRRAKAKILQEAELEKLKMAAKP
# MSX2 [12] = biological target: MSX2 (Homo sapiens, UniProt P35548 130-214)
# Sequence of MSX2 (Homo sapiens, UniProt P35548 130-214) (P35548 130-214): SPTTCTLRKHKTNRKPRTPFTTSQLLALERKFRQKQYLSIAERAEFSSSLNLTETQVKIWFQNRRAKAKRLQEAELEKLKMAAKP
# MSX2 [13] = biological target: MSX2 (Homo sapiens, UniProt P35548 130-214, F161Y)
# Sequence of MSX2 (Homo sapiens, UniProt P35548 130-214, F161Y) (P35548 130-214 F161Y): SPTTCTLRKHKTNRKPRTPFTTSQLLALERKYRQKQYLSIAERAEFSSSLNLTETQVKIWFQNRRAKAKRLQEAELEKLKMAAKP
# VAX1 [14] = biological target: VAX1 (Homo sapiens, UniProt Q5SQQ9 86-172)
# Sequence of VAX1 (Homo sapiens, UniProt Q5SQQ9 86-172) (Q5SQQ9 86-172): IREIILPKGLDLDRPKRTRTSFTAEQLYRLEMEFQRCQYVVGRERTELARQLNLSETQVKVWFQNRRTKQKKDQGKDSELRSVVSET
# VAX1 [15] = biological target: VAX1 (Homo sapiens, UniProt Q5SQQ9 86-172, T142I)
# Sequence of VAX1 (Homo sapiens, UniProt Q5SQQ9 86-172, T142I) (Q5SQQ9 86-172 T142I): as the sequence (Q5SQQ9 86-172) above, with T57I counted along it
# VAX1 [16] = biological target: VAX1 (Homo sapiens, UniProt Q5SQQ9 86-172, K157R)
# Sequence of VAX1 (Homo sapiens, UniProt Q5SQQ9 86-172, K157R) (Q5SQQ9 86-172 K157R): as the sequence (Q5SQQ9 86-172) above, with K72R counted along it
# PITX2 = PITX2 (Homo sapiens, UniProt Q99697 72-157)
# ALX3 [17] = biological target: ALX3 (Homo sapiens, UniProt O95076 139-225, N203Q)
# Sequence of ALX3 (Homo sapiens, UniProt O95076 139-225, N203Q) (O95076 139-225 N203Q): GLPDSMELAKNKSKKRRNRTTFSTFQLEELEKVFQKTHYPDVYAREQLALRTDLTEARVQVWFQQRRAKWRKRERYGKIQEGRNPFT
# ALX3 [18] = biological target: ALX3 (Homo sapiens, UniProt O95076 139-225, N203S)
# Sequence of ALX3 (Homo sapiens, UniProt O95076 139-225, N203S) (O95076 139-225 N203S): as the sequence (O95076 139-225 N203Q) above, with Q65S counted along it
# Sequence of HOXD13 (Homo sapiens, UniProt P35453 263-343, T313R) (P35453 263-343 T313R): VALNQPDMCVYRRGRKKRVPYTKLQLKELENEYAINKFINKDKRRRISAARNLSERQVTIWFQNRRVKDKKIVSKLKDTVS
# Sequence of HOXC9 (Homo sapiens, UniProt P31274 178-260, R193K) (P31274 178-260 R193K): as the sequence (P31274 178-260 R222W) above, with R16K, W45R counted along it
# Sequence of HOXC9 (Homo sapiens, UniProt P31274 178-260) (P31274 178-260): as the sequence (P31274 178-260 R222W) above, with W45R counted along it
# Sequence of HOXC9 (Homo sapiens, UniProt P31274 178-260, K195R) (P31274 178-260 K195R): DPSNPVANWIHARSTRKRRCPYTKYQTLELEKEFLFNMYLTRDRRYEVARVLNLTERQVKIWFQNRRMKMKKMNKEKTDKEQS
sequence,measurement,setting,value
CCCGATGC,binding signal,HOXC9 [1],"9.5 upbm affinity estimate (log intensity, higher = more binding, comparable within an allelic series)"
same,binding signal,HOXC9 [2],"9.57 upbm affinity estimate (log intensity, higher = more binding, comparable within an allelic series)"
same,binding signal,HOXD13 [3],"9.52 upbm affinity estimate (log intensity, higher = more binding, comparable within an allelic series)"
same,binding signal,HOXC9 [4],"9.49 upbm affinity estimate (log intensity, higher = more binding, comparable within an allelic series)"
same,binding signal,HOXD13 [5],"9.47 upbm affinity estimate (log intensity, higher = more binding, comparable within an allelic series)"
same,binding signal,HOXD13 [6],"9.71 upbm affinity estimate (log intensity, higher = more binding, comparable within an allelic series)"
same,binding signal,HOXC9 [7],"9.68 upbm affinity estimate (log intensity, higher = more binding, comparable within an allelic series)"
ATAAAATA,binding signal,HOXD13 [3],"10.8 upbm affinity estimate (log intensity, higher = more binding, comparable within an allelic series)"
same,binding signal,HOXC9 [4],"12.5 upbm affinity estimate (log intensity, higher = more binding, comparable within an allelic series)"
same,binding signal,HOXD13 [5],"11.8 upbm affinity estimate (log intensity, higher = more binding, comparable within an allelic series)"
same,binding signal,HOXD13 [6],"11.6 upbm affinity estimate (log intensity, higher = more binding, comparable within an allelic series)"
same,binding signal,HOXC9 [7],"11.3 upbm affinity estimate (log intensity, higher = more binding, comparable within an allelic series)"
CCCAGGCC,binding signal,HOXC9 [1],"9.5 upbm affinity estimate (log intensity, higher = more binding, comparable within an allelic series)"
same,binding signal,HOXC9 [2],"9.64 upbm affinity estimate (log intensity, higher = more binding, comparable within an allelic series)"
same,binding signal,ALX1 [8],"6.55 upbm affinity estimate (log intensity, higher = more binding, comparable within an allelic series)"
same,binding signal,HOXC9 [4],"9.51 upbm affinity estimate (log intensity, higher = more binding, comparable within an allelic series)"
same,binding signal,ALX1 [9],"6.47 upbm affinity estimate (log intensity, higher = more binding, comparable within an allelic series)"
same,binding signal,HOXC9 [7],"9.62 upbm affinity estimate (log intensity, higher = more binding, comparable within an allelic series)"
same,binding signal,ALX1 [10],"6.28 upbm affinity estimate (log intensity, higher = more binding, comparable within an allelic series)"
CGTGAAGC,binding signal,HOXB6,"9.08 upbm affinity estimate (log intensity, higher = more binding, comparable within an allelic series)"
same,binding signal,MSX2 [11],"9.57 upbm affinity estimate (log intensity, higher = more binding, comparable within an allelic series)"
same,binding signal,MSX2 [12],"9.35 upbm affinity estimate (log intensity, higher = more binding, comparable within an allelic series)"
same,binding signal,MSX2 [13],"9.38 upbm affinity estimate (log intensity, higher = more binding, comparable within an allelic series)"
CCTAGCCG,binding signal,ALX1 [8],"6.49 upbm affinity estimate (log intensity, higher = more binding, comparable within an allelic series)"
same,binding signal,ALX1 [9],"6.54 upbm affinity estimate (log intensity, higher = more binding, comparable within an allelic series)"
same,binding signal,ALX1 [10],"6.41 upbm affinity estimate (log intensity, higher = more binding, comparable within an allelic series)"
CGCGCCCC,binding signal,VAX1 [14],"7.05 upbm affinity estimate (log intensity, higher = more binding, comparable within an allelic series)"
same,binding signal,VAX1 [15],"6.95 upbm affinity estimate (log intensity, higher = more binding, comparable within an allelic series)"
same,binding signal,VAX1 [16],"7.04 upbm affinity estimate (log intensity, higher = more binding, comparable within an allelic series)"
CTTGGCGC,binding signal,PITX2,"7.94 upbm affinity estimate (log intensity, higher = more binding, comparable within an allelic series)"
CCGTGAGG,binding signal,MSX2 [11],"9.41 upbm affinity estimate (log intensity, higher = more binding, comparable within an allelic series)"
same,binding signal,MSX2 [12],"9.11 upbm affinity estimate (log intensity, higher = more binding, comparable within an allelic series)"
same,binding signal,MSX2 [13],"9.23 upbm affinity estimate (log intensity, higher = more binding, comparable within an allelic series)"
TATAAATA,binding signal,HOXD13 [3],"10.8 upbm affinity estimate (log intensity, higher = more binding, comparable within an allelic series)"
GCGCGGCA,binding signal,MSX2 [11],"9.56 upbm affinity estimate (log intensity, higher = more binding, comparable within an allelic series)"
same,binding signal,ALX3 [17],"7.82 upbm affinity estimate (log intensity, higher = more binding, comparable within an allelic series)"
same,binding signal,MSX2 [12],"9.62 upbm affinity estimate (log intensity, higher = more binding, comparable within an allelic series)"
same,binding signal,MSX2 [13],"9.62 upbm affinity estimate (log intensity, higher = more binding, comparable within an allelic series)"
same,binding signal,ALX3 [18],"7.83 upbm affinity estimate (log intensity, higher = more binding, comparable within an allelic series)"
CTTGGGCC,binding signal,VAX1 [14],"6.94 upbm affinity estimate (log intensity, higher = more binding, comparable within an allelic series)"
same,binding signal,VAX1 [15],"7.04 upbm affinity estimate (log intensity, higher = more binding, comparable within an allelic series)"
same,binding signal,VAX1 [16],"6.93 upbm affinity estimate (log intensity, higher = more binding, comparable within an allelic series)"
CTGCCGGC,binding signal,HOXD13 [3],"9.44 upbm affinity estimate (log intensity, higher = more binding, comparable within an allelic series)"
same,binding signal,HOXD13 [5],"9.54 upbm affinity estimate (log intensity, higher = more binding, comparable within an allelic series)"
same,binding signal,HOXD13 [6],"9.67 upbm affinity estimate (log intensity, higher = more binding, comparable within an allelic series)"
CTCGACCA,binding signal,ALX1 [8],"6.22 upbm affinity estimate (log intensity, higher = more binding, comparable within an allelic series)"
same,binding signal,ALX1 [9],"6.21 upbm affinity estimate (log intensity, higher = more binding, comparable within an allelic series)"
same,binding signal,ALX1 [10],"6.22 upbm affinity estimate (log intensity, higher = more binding, comparable within an allelic series)"
ACCGGGGA,binding signal,MSX2 [11],"9.45 upbm affinity estimate (log intensity, higher = more binding, comparable within an allelic series)"
same,binding signal,MSX2 [12],"9.39 upbm affinity estimate (log intensity, higher = more binding, comparable within an allelic series)"
same,binding signal,MSX2 [13],"9.41 upbm affinity estimate (log intensity, higher = more binding, comparable within an allelic series)"
AGCCCCGG,binding signal,HOXD13 [3],"9.53 upbm affinity estimate (log intensity, higher = more binding, comparable within an allelic series)"
same,binding signal,HOXD13 [5],"9.4 upbm affinity estimate (log intensity, higher = more binding, comparable within an allelic series)"
same,binding signal,HOXD13 [6],"9.76 upbm affinity estimate (log intensity, higher = more binding, comparable within an allelic series)"
CTGGCGTC,binding signal,MSX2 [11],"9.45 upbm affinity estimate (log intensity, higher = more binding, comparable within an allelic series)"
same,binding signal,MSX2 [12],"9.51 upbm affinity estimate (log intensity, higher = more binding, comparable within an allelic series)"
same,binding signal,MSX2 [13],"9.44 upbm affinity estimate (log intensity, higher = more binding, comparable within an allelic series)"
CGGGCAAC,binding signal,PITX2,"7.85 upbm affinity estimate (log intensity, higher = more binding, comparable within an allelic series)"
CCGCAGCC,binding signal,MSX2 [11],"9.47 upbm affinity estimate (log intensity, higher = more binding, comparable within an allelic series)"
same,binding signal,HOXD13 [3],"9.38 upbm affinity estimate (log intensity, higher = more binding, comparable within an allelic series)"
same,binding signal,HOXD13 [5],"9.33 upbm affinity estimate (log intensity, higher = more binding, comparable within an allelic series)"
same,binding signal,MSX2 [12],"9.43 upbm affinity estimate (log intensity, higher = more binding, comparable within an allelic series)"
same,binding signal,HOXD13 [6],"9.43 upbm affinity estimate (log intensity, higher = more binding, comparable within an allelic series)"
same,binding signal,MSX2 [13],"9.45 upbm affinity estimate (log intensity, higher = more binding, comparable within an allelic series)"
CCCGCAAG,binding signal,PITX2,"7.91 upbm affinity estimate (log intensity, higher = more binding, comparable within an allelic series)"
CCGGACGC,binding signal,VAX1 [14],"7.11 upbm affinity estimate (log intensity, higher = more binding, comparable within an allelic series)"
same,binding signal,VAX1 [15],"7.2 upbm affinity estimate (log intensity, higher = more binding, comparable within an allelic series)"
same,binding signal,VAX1 [16],"7.16 upbm affinity estimate (log intensity, higher = more binding, comparable within an allelic series)"
CGCCCAGA,binding signal,VAX1 [14],"7.13 upbm affinity estimate (log intensity, higher = more binding, comparable within an allelic series)"
same,binding signal,VAX1 [15],"7.22 upbm affinity estimate (log intensity, higher = more binding, comparable within an allelic series)"
same,binding signal,VAX1 [16],"7.49 upbm affinity estimate (log intensity, higher = more binding, comparable within an allelic series)"
GCAGGCCC,binding signal,HOXD13 [3],"9.4 upbm affinity estimate (log intensity, higher = more binding, comparable within an allelic series)"
same,binding signal,PITX2,"7.9 upbm affinity estimate (log intensity, higher = more binding, comparable within an allelic series)"
same,binding signal,HOXD13 [5],"9.64 upbm affinity estimate (log intensity, higher = more binding, comparable within an allelic series)"
same,binding signal,HOXD13 [6],"9.61 upbm affinity estimate (log intensity, higher = more binding, comparable within an allelic series)"
ATAAATTG,binding signal,HOXB6,"10 upbm affinity estimate (log intensity, higher = more binding, comparable within an allelic series)"
same,binding signal,ALX3 [18],"8.68 upbm affinity estimate (log intensity, higher = more binding, comparable within an allelic series)"
CCTGCTCG,binding signal,MSX2 [11],"9.56 upbm affinity estimate (log intensity, higher = more binding, comparable within an allelic series)"
same,binding signal,MSX2 [12],"9.58 upbm affinity estimate (log intensity, higher = more binding, comparable within an allelic series)"
same,binding signal,MSX2 [13],"9.61 upbm affinity estimate (log intensity, higher = more binding, comparable within an allelic series)"
ATTAACAA,binding signal,ALX3 [17],"8.57 upbm affinity estimate (log intensity, higher = more binding, comparable within an allelic series)"

# From paper PMC11006913
